# Results as given in PubChem BioAssay (EPA / NIEHS).
# “And” between values parts separate entries of the source, which are not always exact repeats. Equal values may be shown once. Results filed as inconclusive are left out. The source made the active and inactive calls. The calls were made as follows, unless noted: active = hit-call score of the fitted dose curve at least 0.9, where 1 is the maximum; inactive = score below 0.9.
# Legend:
# [1] = CCTE_Deisenroth_5AR_NBTE_donor: CCTE's 5alpha-reductase NanoBRET Target Engagement Assay […], Deisenroth Lab (AID 2284319); conditions: actives raise or lower the signal
# How it was run: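 HEK293T cells were reverse transfected with an SRD5A2-NanoLuc vector for 20 h, exposed to test chemical (8 points, 10 nM - 29.9 uM) for 3 h, then testosterone tracer for 2 h more. Donor luminescence (460 nm) was read; bidirectional fit versus DMSO.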
# [2] = CCTE_Deisenroth_5AR_NBTE_acceptor: CCTE's 5alpha-reductase NanoBRET Target Engagement Assay - Autofluorescence Screen, Deisenroth Lab (AID 2284321); conditions: actives raise or lower the signal;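 also: compound fluorescence in the acceptor channel under 460 nm excitation flags autofluorescence artifacts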
# How it was run: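 HEK293T cell-based NanoBRET assay read 5 h after dosing; this acceptor channel serves as an autofluorescence artifact screen. Chemicals at nominal 100 uM were scanned in three independent runs (n=3), excitation 460 nm. Fitting was bidirectional versus DMSO baseline.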
# SRD5A2 (gene 6716) = assay: CCTE_Deisenroth_5AR_NBTE_ratio: CCTE's 5alpha-reductase NanoBRET Target Engagement Assay - Ratio, Deisenroth Lab (AID 2284322); conditions: actives raise or lower the signal
# How it was run: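 Reverse-transfect HEK293T with pNLF1-C-SRD5A2, express 20 h. Pre-incubate cells with chemical 3 h (8-point series, 10 nM - 29.9 uM, duplicate). Add testosterone tracer, 2 h more. Add substrate/inhibitor, read donor and acceptor emission.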
# [3] = TAMU_PeakParms_SingleDonor1434_Asystole: Texas A&M University (TAMU) 1.5-hr Human Induced Pluripotent Stem Cell (iPSC)-derived Cardiomyocytes Calcium (Ca+2) Flux Assay for Cardiotoxicity: Asystole (quiescence of beating) (AID 2284328; active = hit-call score of the fitted dose curve at least 0.9, where 1 is the maximum)
# How it was run: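 Human iPSC-derived cardiomyocytes (donor 1434) were exposed to 0.2, 1, 10 and 100 uM compound in 0.5% DMSO for 90 min at 37C. Ca2+-dye fluorescence gave average peak frequency; POD is EC95, a 95% beat-rate drop versus DMSO.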
# [4] = IUF_NPC1_cytotoxicity_72hr: Cytotoxicity Assessment at 72 hours in the Leibniz Research Institute for Environmental Medicine (IUF) Neural Progenitor Cell Proliferation Assay (NPC1) (AID 2284332; active = hit-call score of the fitted dose curve at least 0.9, where 1 is the maximum;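 also: rising LDH signal means more cytotoxicity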)
# How it was run: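 Single human fetal cortex neural progenitor spheres (GW 16-19, 0.25-0.35 mm) in EGF/FGF proliferation medium were exposed to compound for 72 h at 37C without renewal. Medium LDH release was read as resorufin fluorescence and fitted as gain-of-signal.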
# [5] = VALA_TUBIPS_Antagonist_CellCount: Viability Assessment in the VALA Sciences human iPS-derived Endothelial Tubule Formation (TUBIPS) Antagonism Assay (AID 2284335; active = hit-call score of the fitted dose curve at least 0.9, where 1 is the maximum)
# [6] = system: Brachyury (BRA) Protein Expression, Deisenroth Lab, TBXT (gene 6862); assay: CCTE_Deisenroth_DEVTOX-GLR_legacy_Bra: (Legacy) CCTE's DevTox GLR-Endo Assay Evaluation of Brachyury (BRA) Protein Expression, Deisenroth Lab (AID 2284329)
# How it was run: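 RUES2-GLR human pluripotent cells differentiated 48 h with two 24-h-interval chemical exposures (1 nM - 200 uM, 10 points); fixed, nuclear-stained, imaged. Bra+ cell percentage (intensity 5x BMAD above pluripotent control median) fitted relative to 0.2% DMSO.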
# [7] = CCTE_Deisenroth_DEVTOX-GLR_legacy_CellCount: (Legacy) Viability Assessment in CCTE's DevTox GLR-Endo Assay, Deisenroth Lab (AID 2284331); conditions: actives raise or lower the signal
# Protocol: CCTE_Deisenroth_DEVTOX-GLR_legacy assay is a cell-based, multiplex-readout assay that uses RUES2-GLR, a human pluripotent cell line, with measurements taken at 48 hours after chemical dosing in a 384-well microplateCCTE_Deisenroth_DEVTOX-GLR_legacy_CellCount is one of 4 assay components calculated from the CCTE_Deisenroth_DEVTOX-GLR_legacy assay that measures an increase in cell count. It is designed to make measurements of nuclei count, a form of cell viability, as detected with optical fluorescence microscopy by Perkin Elmer Harmony nuclei detection algorithm. The assay endpoints were analyzed with bidirectional fitting relative to 0.2% DMSO control in the DEVTOX-GLR assay.Data from the assay component CCTE_Deisenroth_DEVTOX-GLR_legacy_CellCount was analyzed into 1 assay endpoint. This assay endpoint, CCTE_Deisenroth_DEVTOX-GLR_legacy_CellCount, was analyzed with bidirectional fitting relative to DMSO as the negative control and baseline activity. Using nuclei counting, gain or loss-of-signal activity can be used to understand changes in cell viability. Furthermore, this assay endpoint can be referred to as a primary readout, because this assay has produced multiple assay endpoints where this one serves as a measure of cytotoxicity. To generalize the intended target to other relatable targets, this assay endpoint is annotated to the cell cycle intended target family, where the subfamily is cytotoxicity.
# All assay protocols are aligned to the DevTox GLR-Endo assay workflow. Cells are seeded into 384-well microplates for 24 hours prior to initiating differentiation in defined media for a total duration of 48 hours. A total of two chemical exposures are administered in 24-hour intervals during the 48-hour differentiation period. At the assay termination point, cells are fixed and stained with a fluorescent dye demarcating the nucleus. […] Cell identification and mean biomarker fluorescence intensities are calculated with image analysis software to determine the total cell counts for viability assessment and the biomarker expression frequency for each lineage-dependent assay. […]
# TTR (gene 7276) = assay: CCTE_GLTED_hTTR_0.5uM: CCTE's human Transthyretin (hTTR) Inhibition Assay, with 0.5uM TTR, Great Lakes Toxicology and Ecology Division (GLTED) Lab (AID 2284320)
# How it was run: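 Cell-free displacement assay in which human TTR at 0.5 uM was incubated with test chemical for 2 h. Displacement of the ANSA probe was read by fluorescence at 380 nm excitation/475 nm emission. Loss of signal was fitted in the positive direction versus DMSO.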
# [8] = VALA_TUBHUV_Antagonist_TubuleLength: VALA Sciences human Umbilical Vein Endothelial Tubule Formation (TUBHUV) Antagonism Assay (AID 2284325; active = hit-call score of the fitted dose curve at least 0.9, where 1 is the maximum)
# Protocol: VALA_TUBHUV_Antagonist is a cell-based, multiplexed assay that uses human umbilical vein endothelial cells (HUVEC). Measurements were taken 72 hours after chemical dosing in a 96-well plate.VALA_TUBHUV_Antagonist_TubuleLength is the one of two assay components measured from the VALA_TUBHUV_Antagonist assay. It is designed to make measurements of tubulogenesis, a form of morphology reporter, as detected with fluorescence intensity signals by HCS Fluorescent Imaging technology. This VALA_TUBHUV_Antagonist assay was designed to detect chemical suppression of tubulogenesis, i.e. antagonism.Data from the assay component VALA_TUBHUV_Antagonist_TubuleLength was analyzed at the endpoint, VALA_TUBHUV_Antagonist_TubuleLength, in the positive analysis fitting direction relative to DMSO as the negative control and baseline of activity. Using a type of morphology reporter, loss-of-signal activity can be used to understand developmental effects. To generalize the intended target to other relatable targets, this assay endpoint is annotated to the neurodevelopment intended target family, where the subfamily is tubulogenesis.
# This HUVEC-HDF assay was designed to detect chemical suppression of tubulogenesis, i.e. antagonism. […]
structure (smiles),measurement,setting,value
CCCCCCCCCCCCCC[N+](C)(C)C,AC50,[1],42.7 µM (active)
same,AC50,[2],26.2 µM (active)
same,AC50,SRD5A2 (gene 6716),75.1 µM (active)
CC#C[C@]1(O)CC[C@H]2[C@@H]3CCC4=CC(=O)CCC4=C3[C@@H](c3ccc(N(C)C)cc3)C[C@@]21C,outcome,[3],inactive
same,outcome,[4],inactive
COCC(C)O (centres undefined),outcome,[1],inactive
same,outcome,[2],inactive
same,outcome,SRD5A2 (gene 6716),inactive
CCCCCCCCCCCCc1ccccc1S(=O)(=O)O,outcome,[5],inactive
c1ccc2cc3c(ccc4ccccc43)cc2c1,outcome,[3],inactive
COCC(C)OCC(C)O (centres undefined),outcome,[1],inactive
same,outcome,[2],inactive
same,outcome,SRD5A2 (gene 6716),inactive
CCN(CC)CCNc1ccc(CNC=O)c2sc3ccc(OC)cc3c(=O)c12,outcome,[1],inactive
same,outcome,[2],inactive
same,outcome,SRD5A2 (gene 6716),inactive
C[C@@H]1C[C@H]2[C@@H]3CCC4=CC(=O)C=C[C@]4(C)[C@@]3(F)[C@@H](O)C[C@]2(C)[C@@]1(O)C(=O)COP(=O)(O)O,outcome,[6],inactive
same,outcome,[7],inactive
O=C1OC2(c3ccccc31)c1cc(Br)c(O)c(Br)c1Oc1c2cc(Br)c(O)c1Br,outcome,[1],inactive
same,outcome,[2],inactive
same,AC50,SRD5A2 (gene 6716),7.55 µM (active)
CC(O)CO (centres undefined),outcome,[6],inactive
same,outcome,[7],inactive
O=[N+]([O-])c1ccc(O)cc1,outcome,[1],inactive
same,outcome,[2],inactive
same,AC50,SRD5A2 (gene 6716),71.2 µM (active)
CCOC(=O)CC(O)(CC(=O)OCC)C(=O)OCC,outcome,[1],inactive
same,outcome,[2],inactive
same,outcome,SRD5A2 (gene 6716),inactive
CC1=C(/C=C/C(C)=C/C=C/C(C)=C/C(=O)O)C(C)(C)CCC1,AC50,[6],11.7 µM (active)
same,AC50,[7],4.44 µM (active)
same,outcome,[4],inactive
c1ccc2c(c1)ccc1ccccc12,outcome,[3],inactive
FC(F)(I)C(F)(F)C(F)(F)C(F)(F)C(F)(F)C(F)(F)I,AC50,TTR (gene 7276),1.91 µM (active) and 1.88 µM (active)
CCCCCCCCOC(=O)CCCCCCCCC(=O)OCCCCCCCC,outcome,[1],inactive
same,outcome,[2],inactive
same,outcome,SRD5A2 (gene 6716),inactive
c1ccc2c(c1)Cc1ccccc1-2,outcome,[3],inactive
O=C(O)Cc1cc(I)c(Oc2cc(I)c(O)c(I)c2)c(I)c1,outcome,[8],inactive
